# Screening results from PubChem.
# GLP-1R agonist = qHTS of GLP-1 Receptor Agonists | Potency, µM (doses to about 45.6 µM), hits mostly activators | Glucagon-like peptide 1 receptor (Homo sapiens), P43220 | HEK293 GLP-1R CRE-luciferase, luminescence, 4-6 h; cells express a hypersensitive GLP-1R form | AID 624172, 2012 | hit rate 0.007% among 380,000
# ClpP mod = qHTS Assay for Activators of ClpP | ATP-dependent Clp protease proteolytic subunit (Bacillus subtilis (strain 168)), P80244 | purified B. subtilis ClpP, FRET peptide cleavage, 20 min | hit rate 1.9% among 340,000 | Potency, µM (top dose mostly 57.5 µM) | AID 651965, 2013; active = well fitted falling curve with a large enough effect; inconclusive = small, poorly fitted or top-dose-only effect; inactive = no such curve, though single readings can be large or run the other way; also: the source files actives as falling curves though it sought activators and does not explain the sign; nearly all actives have a fitted effect of over 65% in size
#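 Purified B. subtilis ClpP, 10 microg/mL final in Tris/HCl pH8 with KCl, BSA, glycerol and Tween-20, cleaved an Abz/nitrotyrosine-quenched decapeptide. Fluorescence (ex 320, em 430) was read at 0 and 20 min at room temperature. Delta was normalized to 5.8 microM ADEP and DMSO/no-enzyme controls.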
# GLP1R cytotox = qHTS of GLP-1 Receptor Inverse Agonists: Cytotox Screen | Potency, µM (highest dose often 38.3 µM), most hits filed as inhibitors | HEK293 cAMP-luciferase reporter cells, luminescence, 24 h | hit rate 0.13% among 410,000;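 also: loss of luciferase light is scored as toxicity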
#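 Step one: seed cells (200 cells/uL, DMEM with 10% Nu serum, 1% pen-strep). Step two: 12-hour incubation at 37 deg C. Step three: pin 23 nL compound, incubate 24 hr. Step four: add luciferase reagent, read luminescence 12 min later.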
# GLP-1R inv ag = qHTS of GLP-1 Receptor Inverse Agonists (Inhibition Mode); AID 624417, 2012; Potency, µM (titrated, usually from 38.3 µM), actives largely listed as inhibitors; HEK293 GLP-1R CRE-luciferase, luminescence, 24 h; GLP-1R form is constitutively active; Glucagon-like peptide 1 receptor (Homo sapiens), P43220; hit rate 1.6% among 410,000; also: nearly all actives have a fitted effect of over 55% in size
#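 HEK293 cells stably co-expressing a cAMP-responsive luciferase reporter and constitutively active GLP-1R were seeded, incubated 12 h, then exposed to compounds for 24 h at 37 C. Luminescence was read 12 min after detection reagent; inverse agonists lower signal.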
# D3 ag = qHTS of D3 Dopamine Receptor Agonist: qHTS | max activation, % | AID 652048, 2013 | D(3) dopamine receptor (Homo sapiens), P35462 | D3R DiscoveRx beta-arrestin cells, luminescence, 90 min | hit rate 0.58% among 410,000; in the data active = max activation above about 30%
#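 Agonist-mode cell screen: cells plated at 1500/well and incubated overnight at 37 °C, then exposed to library compounds for 90 min at 37 °C. Detection reagent was added for 30–60 min at room temperature, and luminescence was read.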
# D3 antag = qHTS of D3 Dopamine Receptor Antagonist: qHTS | max response, negative = inhibition, % | AID 652054, 2013 | hit rate 2.5% among 360,000 | D3R cells, DiscoveRx beta-arrestin luminescence, antagonist mode; stronger effect = lower value | D(3) dopamine receptor (Homo sapiens), P35462; in the data active = max response below about -50%; inconclusive = no clear call, values can overlap the other calls
#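 Cells plated overnight at 1500 cells/well, then exposed to library compounds with dopamine controls for 90 minutes at 37 degrees C. DiscoveRx reagent added for 30–60 minutes at room temperature; luminescence read, quantitative HTS format.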
# Numbers stand for hits; . = inactive; ? = inconclusive; / = no result shown; ! = not active in a repeat. Sampled rows, rich in hits. Any-hit rate of the full collection: about 5.7%. Unless noted, calls follow the shape of the dose curve; as a rule, active = well fitted curve in the direction sought with a large enough effect; inconclusive = small, poorly fitted or top-dose-only effect, or another doubt; inactive = no such curve, though single readings can be large; an effect the other way counts as inactive or inconclusive.
SMILES,GLP-1R agonist,ClpP mod,GLP1R cytotox,GLP-1R inv ag,D3 ag,D3 antag
CC1=C(O)C(=O)C=C2C1=CC=C1C2(C)CCC2(C)C3CC(C)(C(=O)O)CCC3(C)CCC12C (stereo unspecified),.,.,?,?,.,-81
COc1ccc(CN2CCN(c3ccccc3F)CC2)cc1O,.,.,.,.,.,-70
CN1CC2(Cc3c1ccc1ccccc31)C(=O)OC(C)(C)OC2=O,.,14.1µM!,.,.,.,.
CCON=C(CC)C1=C(O)CC(c2c(C)cc(C)cc2C)CC1=O (stereo unspecified),.,/,/,/,/,/
CC(C)c1ccc2c(c1)C(N1CCNCC1)Cc1ccc(F)cc1S2 (stereo unspecified),.,/,?,?,.,-63
O=C(N/N=C(\c1ccccc1)c1ccccn1)c1cccc([N+](=O)[O-])c1,.,.,?,?,.,-73.9
COC(=O)C1=C(c2ccccc2OCc2ccccc2)C[C@@H]2CC[C@H]1N2C(=O)NCCc1ccc(F)cc1,.,.,.,22.4µM,.,.
COc1ccccc1Cc1c(-c2ccc(F)cc2)nc2cc(C)c(Br)c(C)n12,.,.,.,?,.,.
COc1ccc(Oc2ccc(/C=C/C(=O)c3ccc(O)cc3)cc2[N+](=O)[O-])cc1,.,.,?,?,.,?
Cc1ccccc1-n1c(/C=C/c2ccc(O)cc2)nc2ccccc2c1=O,/,.,.,11µM,.,/
CCC12CN3CC(CC)(CN(C1)C3c1ccccn1)C2=O (stereo unspecified),/,.,.,.,.,/
c1ccc2c(N3CCNCC3)cccc2c1,.,.,.,?,.,.
CN1C(C(=O)Nc2cccc(O)c2)=CC(c2cccs2)=NS1(=O)=O,.,.,?,.,.,.
CSc1ccc(CN2CCN(c3ccccc3C)CC2)cc1,.,.,.,?,.,-73.4
COC1CCC(OC2CC(C3(C)CCC4(CC(O)C(C)C(C(C)/C=C(\C)C(=O)C(C)CC(C)C(=O)O)O4)O3)OC3(OC(C4OC(O)(CO)C(C)CC4C)CC3C)C2C)OC1C (stereo unspecified),.,.,?,.,71.4,.
C[C@H]1[C@@H]2Cc3ccc(O)cc3[C@@]1(C)CCN2C,/,/,/,/,.,/
CC(Cc1ccc2c(c1)OCO2)NO (stereo unspecified),.,/,/,/,.,/
CCCN1CCC[C@H](c2cccc(O)c2)C1,.,.,.,.,121,.
COc1ccc(C2=CCC3CCCCN3C2)cc1OC (stereo unspecified),.,.,?,.,.,.
CN(C)C(=O)Oc1ccc2c(c1)O/C(=C\c1ccc(Cl)cc1)C2=O,.,.,.,.,.,.
O=C1/C(=C/c2ccc(F)cc2)Oc2cc(OC(=O)N3CCOCC3)ccc21,.,18µM,.,.,.,.
NC(=S)NN=C(c1ccc(Br)cc1)C1CC1,.,.,2.51µM,3.98µM,.,.
O=C(Cn1c(SCC(=O)Nc2ccc(F)cc2)nc2ccccc21)NCc1ccc(Cl)cc1,/,.,?,?,.,/
Nc1c(S(=O)(=O)c2cccs2)c2nc3ccccc3nc2n1/N=C/c1cccc(O)c1,.,2.8µM,?,?,.,.
COc1ccc2c(c1)-c1c(ssc1=S)C(C)(C)N2S(=O)(=O)c1ccc(C)cc1,.,.,?,2.8µM,.,?
SMILES,GLP-1R agonist,ClpP mod,GLP1R cytotox,GLP-1R inv ag,D3 ag,D3 antag
O=C1Nc2ccccc2/C1=C/c1nc2ccccc2c(=O)n1-c1ccc(O)cc1,.,/,?,10µM,.,.
CCn1cc(C(=O)N2CCCCC2)c2ccccc21,.,.,.,?,.,.
COc1ccc(N2C(=O)/C(=C/c3ccc(OC)c(OC)c3)C(=O)NC2=S)cc1,.,.,.,.,.,.
CCCCc1ccc(C2C3=C(CC(C)(C)CC3=O)NC3=C2C(=O)c2ccccc23)cc1 (stereo unspecified),.,.,?,3.5µM,.,.
CCOC(=O)[C@]12Cc3c(cc(OC)c(OC)c3OC)[C@H]1N(CCC(=O)OC)C(=O)c1ccccc12,.,.,.,?,.,.
Cc1ccc(Nc2nnc(-c3ccc(C)c(S(=O)(=O)NCc4nc5ccccc5[nH]4)c3)c3ccccc23)cc1,/,.,.,?,.,/
CCN1CCN(c2ccc(S(=O)(=O)N3CCOCC3)cc2NC(=O)/C=C/c2ccc([N+](=O)[O-])cc2)CC1,.,.,?,?,.,.
COc1cccc(C2SCC(=O)Nc3c2c(C)nn3-c2ccc(C)c(Cl)c2)c1OC (stereo unspecified),/,.,.,?,.,/
Cc1ccccc1C(O)(Cc1ccccc1)C1CN2CCC1CC2 (stereo unspecified),.,.,?,0.79µM,.,.
Nc1c(C(=O)Nc2ccc(F)c(Cl)c2)sc2nc3c(cc12)N1CCC3CC1,.,.,.,?,.,/
COCCOCCO,.,/,/,/,.,/
N#Cc1cc2c(nc1SCC(=O)Nc1ccc(F)c(Cl)c1)C1CCN2CC1,.,.,.,.,.,/
Clc1ccccc1N1CCN(Cc2ccc3c(c2)OCO3)CC1,.,.,.,?,.,-88.1
Cc1ccccc1NC(=O)C(=Cc1ccc(C(=O)O)cc1)C(=O)Nc1ccccc1C,.,/,?,6.31µM,.,.
O=C(COc1ccc2ccccc2c1)N1CCN(CC2CC3C=CC2C3)CC1 (stereo unspecified),.,.,.,8.9µM,.,.
Cc1ccc(CN2C3CCCC2CC(NC(=S)NCc2ccccc2)C3)cc1 (stereo unspecified),.,/,.,?,.,-94
Cc1c(O)ccc2c3c(c(=O)oc12)CCC(C)C3 (stereo unspecified),.,25.1µM,.,.,.,.
CCCCn1c(=O)c(C(=O)NCCc2ccccc2)c(O)c2ccccc21,.,?,.,.,.,.
CN1CCN=C(c2ccccc2)c2cc(Cl)ccc21,?,/,/,/,.,/
CN(C(=O)CNC(=O)OCc1ccccc1)c1ccc(Br)cc1C(=O)c1ccccc1Cl,.,.,?,2.8µM,.,.
NC(Cc1ccc(O)cc1)C(=O)NN=Cc1ccc(N(CCCl)CCCl)cc1 (stereo unspecified),.,28µM,?,?,.,.
Fc1ccccc1N1CCN(Cc2c(F)cccc2F)CC1,.,.,.,.,.,?
CCOC(=O)[C@]12Cc3cc(Cl)ccc3[C@H]1N(C)C(=O)c1ccccc12,.,.,.,.,.,.
Cc1cccc(OCC(=O)N2CCN(Cc3ccncc3)CC2)c1,.,.,.,.,.,-77
